Compounds with a hit are over-represented: about 4.1% of the library has one in this group of screens.
Casp6 inh = caspase-6 (human) enzyme inhibition | P55212 | purified caspase-6, Z-VEID-R110 cleavage fluorescence | inhibition, % at 12.5 µM | hit rate 0.53% among 350,000 | AID 686996;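 active means mean inhibition across replicates at least about 35%, with every replicate also reaching that limit, limit read from the data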
Target sequence (P55212 24-179 limits assumed): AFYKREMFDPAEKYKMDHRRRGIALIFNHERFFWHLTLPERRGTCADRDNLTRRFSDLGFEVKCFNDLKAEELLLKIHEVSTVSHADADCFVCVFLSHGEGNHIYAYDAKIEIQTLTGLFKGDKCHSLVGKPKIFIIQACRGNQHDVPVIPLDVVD
Target sequence (P55212 194-293 limits assumed): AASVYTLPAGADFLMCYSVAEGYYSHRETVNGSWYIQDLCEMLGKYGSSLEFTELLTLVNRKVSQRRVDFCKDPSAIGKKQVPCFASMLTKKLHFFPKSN
CFTR F508del cor = correctors of CFTR F508del function in bronchial epithelial cells; CFBE cells, YFP halide quenching; stimulated with forskolin plus potentiator P3; % fluorescence drop versus neutral controls; activity (quench increase), % at 7.58 µM; hit rate 0.36% among 350,000; AID 720511;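 active means mean added fluorescence quench of at least 8% versus neutral control, with both replicates also reaching 8%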;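 further: cells transiently co-express mutant CFTR-F508del with the halide-sensitive YFP; corrector assay measuring rescue of mutant channel to the surface after 24 h compound exposure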
ALR inh = human ALR oxidase inhibition via reduced H2O2 | purified ALR, DTT oxidation, H2O2 HRP-luminol luminescence | hit rate 3.8% among 290,000 | P55789 | inhibition, % (test concentration not listed);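 active means mean replicate inhibition above about 79%, with every replicate also reaching it, limit read from the data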
Target sequence (P55789 whole entry, looked up): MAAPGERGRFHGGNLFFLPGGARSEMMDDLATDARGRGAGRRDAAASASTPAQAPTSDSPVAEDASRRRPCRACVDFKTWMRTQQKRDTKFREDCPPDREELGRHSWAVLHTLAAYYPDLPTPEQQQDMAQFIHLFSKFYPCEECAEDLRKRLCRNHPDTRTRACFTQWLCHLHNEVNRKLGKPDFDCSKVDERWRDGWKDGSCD
PglD inh = inhibitors of Campylobacter jejuni PglD acetyltransferase. purified PglD enzyme, DTNB colorimetric CoA detection. inhibition, % at 12.5 µM. hit rate 0.098% among 360,000. AID 602405; in the data active means inhibition above about 16%, passing the limit was not always enough
NSD2 inh = NSD2 (human) methyltransferase inhibition; inhibition, % at 12.5 µM; hit rate 0.54% among 310,000; NSD2 peptide methylation, AlphaScreen, 120 min; O96028; in the data active means inhibition above about 50%
Env fusion inh = blocks HIV Env-driven cell-cell fusion. AID 651610. inhibition, % at 12.3 µM. HeLa-JRFL Env/CEM21 cell fusion, luciferase. hit rate 1.1% among 360,000;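 active means mean replicate inhibition score of at least 50 and every replicate individually at or above 50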
Each line names hits and unclear results; the compound was inactive in the other large screens; ! = not active in a repeat.

C[C@@H]1CCCCO[C@@H](CN(C)C(=O)Cc2ccccc2)[C@@H](C)CN([C@H](C)CO)C(=O)c2cc(NC(=O)CCC(F)(F)F)ccc2O1	none (no result: Casp6 inh, ALR inh, NSD2 inh)
Cc1cc(S(=O)(=O)N2CCN(CC(=O)N(C)Cc3ccccc3)CC2)ccc1Br	none (no result: ALR inh, PglD inh)
CN(CC(=O)Nc1ccccc1N1CCOCC1)S(=O)(=O)c1ccc(F)cc1	none (no result: Casp6 inh, CFTR F508del cor)
C[C@@H]1CN([C@@H](C)CO)C(=O)Cc2cc(NS(=O)(=O)c3ccccc3)ccc2O[C@@H]1CN(C)Cc1ccc2c(c1)OCO2	none (no result: ALR inh, NSD2 inh, Env fusion inh)
COc1ccc(NC(=S)Nc2ccc3snnc3c2)cc1	ALR inh 97
O=C(O)C1Nc2c(cccc2C(F)(F)F)C2C=CCC12 (configuration not stated)	none (no result: Casp6 inh, CFTR F508del cor, PglD inh, NSD2 inh, Env fusion inh)
COc1ccc(/C=N/NC(=S)NCCc2ccccc2)cc1	none
N#Cc1cnc(SCCc2ccccc2)nc1N	none (no result: Casp6 inh, CFTR F508del cor)
O=C(O)CCn1cc(C2CC(c3ccccc3)=NN2c2ccccc2)c(-c2ccccc2)n1 (configuration not stated)	ALR inh 99
CCC(OC(=O)c1ccco1)C(=O)NCc1ccc(C)cc1 (configuration not stated)	none (no result: Casp6 inh, CFTR F508del cor)
C=C[C@]1(C)C=C2C(=O)[C@@]3(O)OC(=O)[C@@]4(CCCC(C)(C)[C@H]34)[C@@]2(O)CC1	Casp6 inh 37.4 (no result: ALR inh, NSD2 inh)
O=C(NCC[C@@H]1CC[C@@H](NS(=O)(=O)c2ccccc2)[C@H](CO)O1)c1ccccc1F	none (no result: ALR inh, NSD2 inh)
COc1ccc(NS(=O)(=O)c2cc(NC(=O)CCNC(=O)c3ccco3)ccc2OC)cc1	none (no result: ALR inh)
COc1cccc(C(=O)NC(=S)Nc2ccc(Cl)cc2C(=O)O)c1	ALR inh 97.4
C[C@@H]1CN([C@@H](C)CO)C(=O)c2cc(NC(=O)CCC(F)(F)F)ccc2O[C@@H](C)CCCCO[C@@H]1CN(C)CC1CCCCC1	none (no result: Casp6 inh, ALR inh, NSD2 inh)
CN(C)c1ccc(NC(=O)COC(=O)Cn2nnc3ccccc32)cc1	ALR inh 99 (no result: Casp6 inh, CFTR F508del cor, PglD inh)
C[C@@H]1CCCCO[C@@H](CN(C)C(=O)Nc2ccc3c(c2)OCO3)[C@H](C)CN([C@H](C)CO)C(=O)c2cc(N(C)C)ccc2O1	none (no result: Casp6 inh, ALR inh, PglD inh, NSD2 inh)
O=C(CC1CC1)N1CC(=O)N2[C@@H](CO)[C@H](c3ccc(C#Cc4ccccc4)cc3)[C@@H]2C1	none (no result: ALR inh, PglD inh, NSD2 inh, Env fusion inh)
Cn1c(=O)n(C)c2cc(N3CCCC3)c(NC(=O)c3cccc(F)c3)cc21	none (no result: ALR inh)
Cc1ccc(CN2CC(=O)N3[C@H]4c5ccccc5OC[C@@H]4[C@H](c4ccccc4)[C@]3(C)C2=O)cc1	Env fusion inh inconclusive (no result: NSD2 inh)
Cc1cccc(C(=O)NC(=S)Nc2ccccc2C(=O)O)c1	ALR inh 98.7
COc1ccc(C(=O)Nc2ccccc2N2CCCC2)cc1	ALR inh 94
O=C1CCCC2=C1C(c1ccc3c(c1)OCO3)c1c([nH]n(-c3ccccc3)c1=O)N2 (configuration not stated)	none (no result: Casp6 inh, CFTR F508del cor)
Nc1ccc(-c2nc3ccc([N+](=O)[O-])cc3[nH]2)cc1	ALR inh 96.7 (no result: PglD inh, Env fusion inh)
CO[C@H]1CN(C)C(=O)c2cc(NC(C)=O)ccc2OC[C@@H](C)N(CC2CCCCC2)C[C@H]1C	none (no result: Casp6 inh, ALR inh, NSD2 inh)
CC1CC(C)CN(C(=O)CCNS(=O)(=O)c2cccs2)C1 (configuration not stated)	none (no result: Env fusion inh)
CCC(c1nnnn1Cc1ccc2c(c1)OCO2)N1CCN(c2ccc(OC)cc2)CC1 (configuration not stated)	ALR inh 87.8 (no result: Casp6 inh, CFTR F508del cor, Env fusion inh)
C[C@@H]1CN([C@@H](C)CO)C(=O)c2cc(NS(=O)(=O)c3ccc(Cl)cc3)ccc2O[C@@H]1CN(C)Cc1ccc(C(F)(F)F)cc1	CFTR F508del cor 9.8 (no result: Casp6 inh, ALR inh, PglD inh, NSD2 inh)
C[C@H](CO)N1C[C@H](C)[C@@H](CN(C)Cc2ccc(C(=O)O)cc2)Oc2ccc(NC(=O)C3CC3)cc2CC1=O	none (no result: ALR inh, NSD2 inh)
CN(CC(=O)NCc1ccco1)S(=O)(=O)c1ccc2c(c1)n(C)c(=O)c(=O)n2C	ALR inh 92 (no result: Casp6 inh, CFTR F508del cor)
C[C@@H]1CN([C@@H](C)CO)C(=O)c2cc(NS(=O)(=O)c3ccc(F)cc3)ccc2O[C@H]1CN(C)C(=O)Nc1ccc(C(F)(F)F)cc1	none (no result: ALR inh, NSD2 inh)
O=C(NC1CCCCC1)N[C@H]1CC[C@@H](CCNS(=O)(=O)c2ccccc2)O[C@H]1CO	none (no result: ALR inh, NSD2 inh)
O=C(CCSc1ccc(Cl)cc1)N1CCN(c2ccc(O)cc2)CC1	ALR inh 100 (no result: PglD inh)
O=S(=O)(N(Cc1ccccc1)[C@@H](CO)Cc1ccccc1)N(Cc1ccccc1)[C@@H](CO)Cc1ccccc1	Env fusion inh 71 (no result: NSD2 inh)
Cc1ccc(Nc2nc(N)nc(CN3CCN(Cc4ccc5c(c4)OCO5)CC3)n2)cc1Cl	Env fusion inh 69 (no result: Casp6 inh, CFTR F508del cor)
CCCCCCSc1nc(O)c(C2OC(=O)c3c2ccc(OC)c3OC)c(=O)n1-c1ccccc1 (configuration not stated)	ALR inh 98 (no result: CFTR F508del cor, Env fusion inh)
Oc1ccc(CNc2ccccc2F)c2cccnc12	Env fusion inh 114!
Cc1ccc(S(=O)(=O)CCC(=O)Nc2ccccc2N2CCCC2)cc1	ALR inh 99
C=CS(=O)(=O)N(Cc1ccccc1)[C@H](CO)CC(C)C	none (no result: ALR inh, NSD2 inh)
C[C@H](CO)N1C[C@H](C)[C@H](CN(C)C(=O)Nc2ccccc2)Oc2ncc(C#Cc3ccc(C(F)(F)F)cc3)cc2C1=O	none (no result: ALR inh, NSD2 inh)
COc1cc(/C=N\NC(=O)CNC(=O)C2COc3ccccc3O2)ccc1O (configuration not stated)	ALR inh 98 (no result: Casp6 inh, CFTR F508del cor)
CCOC(=O)c1sc(-c2ccc(Cl)cc2Cl)nc1O	ALR inh 97 (no result: PglD inh)
Cc1cnn(CCC(=O)NNC(=S)Nc2ccc(F)cc2)c1	ALR inh 81.6 (no result: Casp6 inh, CFTR F508del cor)
Cc1nn(CCc2n[nH]c(=S)n2-c2ccc(F)cc2)c(C)c1[N+](=O)[O-]	ALR inh 81 (no result: Casp6 inh, CFTR F508del cor, PglD inh)
CC(NC(=O)C(=O)N1CCCCC1)C(c1cccs1)N1CCN(Cc2ccccc2)CC1 (configuration not stated)	none
CN(C)CC(=O)N1CCCCN2[C@@H](CO)[C@H](c3ccc(/C=C/c4ccccc4)cc3)[C@@H]2C1	none (no result: ALR inh, NSD2 inh, Env fusion inh)
Oc1ccc(CN2CCc3ccccc3C2)c2cccnc12	Env fusion inh 62 (no result: Casp6 inh, CFTR F508del cor)
C[C@@]12C(=O)N(CC3CCCO3)CC(=O)N1[C@H]1c3cc(Cl)ccc3OC[C@@H]1[C@@H]2c1ccccc1 (some centres not stated)	Env fusion inh 80 (no result: NSD2 inh)
C/C=C/c1ccc([C@H]2[C@@H](CNC(=O)c3ccncc3)N(C(C)=O)[C@H]2CO)cc1	none (no result: Casp6 inh, ALR inh, NSD2 inh, Env fusion inh)
CO[C@@H](C(=O)N(C)C[C@@H]1OCc2ccccc2-c2c(n(C)c3ccccc23)C(=O)N([C@@H](C)CO)C[C@@H]1C)c1ccccc1	Env fusion inh inconclusive (no result: ALR inh, NSD2 inh)
O=C1CC(C(=O)Nc2ccc(Br)cc2)C2(CCCC2)O1 (configuration not stated)	Casp6 inh 39 (no result: PglD inh, Env fusion inh)
O=NC1=C(c2c(O)[nH]c3ccccc23)CCCC1	none (no result: PglD inh, Env fusion inh)
CCCNC(=O)C[C@H]1C[C@@H]2c3cc(NC(=O)Nc4ccccc4)ccc3O[C@@H]2[C@H](CO)O1	none (no result: Casp6 inh, ALR inh, NSD2 inh)
OC[C@@H]1[C@@H](c2ccccc2)C2(CN(Cc3ccccc3F)C2)N1Cc1ccccc1F	CFTR F508del cor 10 (no result: ALR inh, PglD inh, NSD2 inh, Env fusion inh)
Cc1ccc(O)c(NC(=S)NC(=O)c2ccccc2Cl)c1	ALR inh 97.3 (no result: PglD inh)
O=C(CN1CCCc2ccccc21)N/N=C/c1ccc(O)cc1O	ALR inh 98 (no result: CFTR F508del cor)
NC(=O)N/N=C/c1sc(N2CCCCC2)nc1-c1cccs1	ALR inh 97
Cc1cc(C)n(CCC(=O)N2CCCC(Nc3ccc(F)cc3)C2)n1 (configuration not stated)	ALR inh 98.4
Cc1noc(C)c1NC(=O)N(C)C[C@H]1OCCCC[C@H](C)Oc2ccc(NS(=O)(=O)c3cn(C)cn3)cc2C(=O)N([C@H](C)CO)C[C@@H]1C	none (no result: Casp6 inh, ALR inh, NSD2 inh)
O=C(O)c1ccc(Cl)c(S(=O)(=O)Nc2ccc3cn[nH]c3c2)c1	Casp6 inh 37 (no result: PglD inh)
C[C@@H]1CN([C@@H](C)CO)C(=O)Cc2cc(NC(=O)C3CCCCC3)ccc2O[C@H]1CN(C)S(=O)(=O)c1ccccc1	Env fusion inh 63 (no result: NSD2 inh)
CCOC(=O)N/N=C/c1cc(OC)c(O)c(OC)c1	ALR inh 99 (no result: CFTR F508del cor, PglD inh, NSD2 inh)
